A selection: hits, their analogues and other compounds. The true share with any hit is near 3.6%.
TGFb inhibitor – blocks TGF-b signaling | 410,000 compounds, 1.2% hits | Potency, µM (top dose mostly 46.1 µM), hits mostly inhibitors | HepG2 CAGA-GFP TGF-b/SMAD3 reporter, GFP fluorescence, 18 h; TGF-beta stimulated, 500 pg/mL final | AID 588855; note: nearly all actives have a fitted effect of over 65% in size
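Using HEPG2 CAGA-GFP reporter cells at 1000 cells/well, we pinned test compounds, stimulated with recombinant TGF-beta (500 pg/mL final) and measured total well GFP after 18 h.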
A549 viability – counter-screen for Nrf2 inhibitors: cytotoxicity in A549 cells; 390,000 compounds, 0.16% hits; Potency, µM (series often up to 46 µM), most hits filed as inhibitors; A549 ARE-Fluc cells, CellTiter-Fluor viability, 18-24 h
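Cytotoxicity counterscreen: CellTiter-Fluor fluorescence was measured in A549 ARE_Fluc cells after 18-24 h of compound exposure in a concentration series. The subsequent BugLite luminescent read reports ARE-luciferase activity.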
HepG2 tox – HepG2 cytotoxicity, counter-screen for TGF-b inhibitors. 410,000 compounds, 0.76% hits. Potency, µM (titrated, usually from 46.1 µM), most hits filed as cytotoxic. HepG2 CAGA-GFP viability, ATP luminescence, 18 h
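HepG2 CAGA-GFP cells (1000/well, DMEM with 1% FBS) received compound, then TGF-beta at 500 pg/mL final, and were incubated 18 hours at 37 degrees C. Viability was read by CellTiter-Glo luminescence. Media-only wells were set as complete cell-killing and DMSO as no toxicity.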
Nrf2 activator – activators of Nrf2 (ARE) signaling | AREc32 ARE-luciferase reporter (MCF7-derived line), luminescence, 24 h | 410,000 compounds, 0.31% hits | AID 624171 | Potency, µM (doses to about 46.1 µM), actives largely listed as activators; note: nearly all actives have a fitted effect of over 65% in size
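Steps: seed AREc32_Fluc cells (1000/well, 5% FBS OPTI-MEM); incubate overnight at 37 deg C; add 23 nL compound; incubate 24 hr; add Steady-Glo; hold 30 min RT; read luminescence.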
Nrf2 block – inhibitors of Nrf2 signaling. A549 ARE-Fluc reporter, luciferase luminescence, 18-24 h. 360,000 compounds, 2.1% hits. AID 504444. Potency, µM (highest dose often 46 µM), usual class: inhibitors; note: nearly all actives have a fitted effect of over 60% in size
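Two sequential reads on A549 ARE_Fluc cells exposed to compound for 18-24 h: a CellTiter-Fluor fluorescence read for viability, then a luciferase luminescence read for Nrf2/ARE activity.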
A number is an active result; 0 = inactive; ? = inconclusive; - = no result shown; [ ] = dose if it differs, or a comment. Calls come from the whole dose curve; as a rule, active = well fitted curve in the direction sought with a large enough effect; inconclusive = small, poorly fitted or top-dose-only effect, or another doubt; inactive = no such curve, though single readings can be large; an effect the other way counts as inactive or inconclusive.

SMILES | TGFb inhibitor | A549 viability | HepG2 tox | Nrf2 activator | Nrf2 block
CC1=C(SCc2ccccc2)C(=O)c2ccccc2C1=O | 7.9µM | 0 | 13µM | 0 | 0
CCN1/C(=C\C(C)=O)Sc2ccc(OC)cc21 | 0 | 0 | 0 | 0 | 0
CC(C)(O)C#Cc1ccc(CN2CCN(Cc3ccsc3)C(CCO)C2)cc1 (stereo unspecified) | 0 | 0 | 0 | 0 | ?
CCCCCCCCCCOC(=O)Cn1c(COc2ccccc2C)[n+](C)c2ccccc21 | ? | ? | 0 | 0 | ?
Oc1[nH]c2ccccc2c1N=NC(=S)NCCc1ccccc1 | 11µM | 0 | 0 | 0 | ?
Cn1c(SCc2ccccc2)nccc1=O | 0 | 0 | 0 | 0 | 0
CC(=O)c1ccc(Nc2cc(C)nc3c(C)cc(C)cc23)cc1 | 11µM | ? | 0 | 0 | 0
N#Cc1c(NC(=O)CSc2ncn[nH]2)sc2c1CCCC2 | 0 | 0 | 0 | 0 | 4.11µM
CCCCCCCOC(=O)C1=C(C)Nc2ncnn2C1c1cccs1 (stereo unspecified) | 0 | 0 | 0 | 0 | 26µM
CNC(=S)N(CCc1c(C)[nH]c2ccc(OC)cc12)Cc1cc(OC)c(OC)c(OC)c1 | 0 | 0 | 0 | 0 | 0
Cc1sc2nc(C3CC3)nc(SCC(=O)N3CC(=O)Nc4ccccc43)c2c1C | 0 | 0 | 0 | 0 | 7.3µM
O=C(Nc1ccc(F)cc1F)C1CCCN1S(=O)(=O)c1cccc2nsnc12 (stereo unspecified) | 16µM | 0 | 0 | 0 | 0
COc1cc(CNc2ccc(N3CCOCC3)cc2)ccc1OCC(=O)NC(C)(C)C | 0 | 0 | 0 | 0 | 16µM
COc1ccc(C(NC(=O)C2CCN(CCOc3ccc(Cl)cc3Cl)CC2)c2ccccn2)cc1 (stereo unspecified) | ? | - | 0 | 0 | -
CCN(CC)c1ccc(N=C2C(=O)Nc3ccccc32)cc1 | ? | 0 | 12.6µM | 0 | 0
CCN(CC)C(=O)Cn1ncc2c([nH]c3ccccc32)c1=O | 0 | 0 | 0 | 0 | 0
CCOc1ccc(-c2nnc(N3CCCCC3)c3ccccc23)cc1 | 0 | 0 | 0 | 0 | 26µM
COc1ccc([N+](=O)[O-])cc1NCc1ccco1 | 0 | 0 | 0 | 11.2µM | ?
OCCCNCc1cccc2ccccc12 | 0 | 0 | 0 | 0 | -
CCCn1c(=O)c2sccc2n2c(CCCC(=O)Nc3ccc(Oc4ccccc4)cc3)nnc12 | 17.8µM | ? | 0 | 0 | ?
COc1ccc(C2=C(Nc3ccc(Br)c(C)c3)c3ccccc3C2=O)cc1 | 14.1µM | ? | 0 | 0 | ?
COc1ccc(/C=C2\SC(=O)NC2=S)cc1OC | 0 | 12µM | 0 | ? | ?
O=C(O)c1ccccc1C(=O)Nc1ccc(Oc2cccc3ccccc23)cc1 | 0 | 0 | 0 | 0 | 21µM
Cc1ccc(S(=O)(=O)/N=C2/C=C(Sc3ncn[nH]3)C(=O)c3ccccc32)cc1 | 1µM | ? | 2µM | 0 | ?
CC[n+]1ccccc1/C=C/c1ccc(N(C)C)cc1 | ? | 10.3µM | 0 | 0 | 5.8µM
SMILES | TGFb inhibitor | A549 viability | HepG2 tox | Nrf2 activator | Nrf2 block
CCOc1ccccc1C1NC(=O)NC(C)=C1C(=O)OC1CCCCC1 (stereo unspecified) | 0 | 0 | 0 | 0 | 20.6µM
Cc1cccnc1NC(=O)Cn1nc(-c2ccccc2)oc1=S | 0 | 0 | 0 | 0 | ?
Cc1ccc(NC(=O)c2ccc(N/N=C/c3cccc(O)c3)c([N+](=O)[O-])c2)cc1 | 0 | ? | 0 | 0 | 18.4µM
CC(C)(C)c1ccc(Cn2nnc3c(=O)[nH]c(C4CCCN(C(=O)Cc5cccs5)C4)nc32)cc1 (stereo unspecified) | ? | 0[1.84 µM] | 0 | 0 | ?
CCOc1ccc(-n2c(SCC(N)=O)nc3c(oc4ccccc43)c2=O)cc1 | ? | 0 | 0 | 0 | ?
CC(=O)c1sc(NC(=O)CCS(=O)(=O)c2ccc(C)cc2)nc1C | ? | ? | 0 | 22.4µM | 0

Source: PubChem
